Assay results reported in PubChem BioAssay (NCATS).
Results filed as inconclusive are left out. Where a call stands in place of a potency, no number is given. The source made the active and inactive calls. Calls follow the shape of the full dose curve.

These compounds were tested against Retinoic acid receptor RXR-alpha (Homo sapiens) (UniProt P19793) (assay: qHTS assay for small molecule agonists of retinoid X receptor alpha signaling (AID 588544)). Details: HEK293T RXRa-UAS-bla, beta-lactamase reporter, 18 h; series mostly up to 76.7 µM.
Sequence of Retinoic acid receptor RXR-alpha (Homo sapiens) (P19793 whole entry, looked up): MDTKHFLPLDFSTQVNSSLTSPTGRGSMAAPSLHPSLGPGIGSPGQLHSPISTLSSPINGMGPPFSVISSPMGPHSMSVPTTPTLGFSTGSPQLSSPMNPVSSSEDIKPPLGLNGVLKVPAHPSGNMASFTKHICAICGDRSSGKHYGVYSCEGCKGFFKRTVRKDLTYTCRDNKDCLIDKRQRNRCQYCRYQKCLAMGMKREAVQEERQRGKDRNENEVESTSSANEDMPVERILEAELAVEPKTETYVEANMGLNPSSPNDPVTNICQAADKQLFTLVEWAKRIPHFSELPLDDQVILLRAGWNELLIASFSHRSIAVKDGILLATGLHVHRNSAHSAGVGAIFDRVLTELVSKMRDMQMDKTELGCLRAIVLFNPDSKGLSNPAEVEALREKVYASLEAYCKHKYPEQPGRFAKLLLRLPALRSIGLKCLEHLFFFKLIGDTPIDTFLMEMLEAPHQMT
Source text: NIH Chemical Genomics Center [NCGC] U.S. Environmental Protection Agency [EPA] National Institutes of Environmental Health Sciences [NIEHS] National Toxicology Program [NTP] NCGC Assay Overview The Retinoid X receptor (RXR), a nuclear hormone receptor is expressed in liver, spleen, placenta, epidermis, central nervous system. These receptors are able to form homo and heterodimers with other nuclear receptors and due to this heterodimerizing ability, RXR functions as master regulators producing diverse physiological effects. Three subtypes of RXR exist; alpha, beta and gamma. Retinoid X receptor alpha (RXR-alpha) has potential roles in metabolic signaling pathways, skin alopecia, dermal cysts, cardiac development, insulin sensitization etc. Therefore screening environmental chemicals on RXR-alpha signaling can be used for the studies focused on such therapeutic applications.
NCGC Assay Protocol Summary Using a beta-lactamase reporter-gene under control of Retinoid X receptor--alpha (RXR-alpha) response element, a cell-based assay [GeneBLAzer (RXR-alpha -UAS-bla assay developed by Invitrogen] was used to measure RXR-alpha ligands signaling. GeneBLAzer RXR-alpha -UAS-bla HEK293T cells were used with assay medium containing 2% charcoal-stripped FBS. The assay was performed in clear bottom black Greiner 1536-well plates. 9-cis-retinoic acid was used in the screen as the positive control. Library compounds were measured for their ability to stimulate the reporter gene activity. Compounds were screened in a titration series in 1536-well format. The fluorescence intensity (405 nm excitation, 460/530 nm emission) was measured using an EnVision plate reader. Data was normalized relative to 9-cis-retinoic acid control (500 nM, 100%), and DMSO only wells (basal, 0%). Concentration-response titration points for each compound were fitted to the Hill equation yielding concentrations of half-maximal stimulation (EC50) and maximal response (efficacy) values. qHTS protocol for RXR-alpha beta-lactamase assay in agonist mode [Step] [Parameter] [Value] [Description] 1. Reagent; 6 uL; 2500 cells/well 2. Incubation; 37 C for 4 hrs 3. Compounds; 23 nL; 0.59 nM to 92 uM 4. Controls (9-cis-retinoic acid); 23 nL, - One column with dose response, start 38 uM, 1:3 dilutions in duplicates - Final concentrations of 500 nM and 50 nM in two columns 5. Incubation; 37 C for 18 hrs 6. Detection reagent; 1 uL of CCF4-dye 7. Incubation; RT for 2 hrs 8. Detection; Fluorescence; Envision plate reader
With `CCCCC(CC)COP(=O)(OCC(CC)CCCC)OCC(CC)CCCC` (stereo not given) the Potency was “inactive”. For `c1ccc2ncccc2c1`, the Potency was “inactive”. With `c1c[nH]cn1` the Potency was “inactive”. For `NC(=O)c1ccc([N+](=O)[O-])cc1`, the Potency was “inactive”. In the case of `COc1ccc([N+](=O)[O-])cc1N`, the Potency is reported as “inactive”. With `C/C=C/C=C/C=O` the Potency was “inactive”. In the case of `Nc1ccc2c(c1)C(=O)c1ccccc1C2=O`, the Potency is reported as “inactive”. In the case of `Nc1ccccc1O`, the Potency is reported as “inactive”. In the case of `Oc1c(Cl)cc(Cl)c(Cl)c1Cl`, the Potency is reported as “inactive”. In the case of `CC(=O)OC(C(=O)c1ccccc1)c1ccccc1` (stereo not given), the Potency is reported as “inactive”. With `CC(CCC(=O)O)(c1ccc(O)cc1)c1ccc(O)cc1` the Potency was “inactive”. `CCCCCCCC/C=C\CCCCCCCC(=O)N(CCO)CCO` was tested, and the Potency was “inactive”. With `COc1ccc(C)cc1N` the Potency was “inactive”. `Cc1cc(-c2ccc(N=Nc3cc(S(=O)(=O)O)c4ccccc4c3N)c(C)c2)ccc1N=Nc1cc(S(=O)(=O)O)c2ccccc2c1N` was tested, and the Potency was “inactive”. In the case of `Cc1c(C(=O)O)c(O)cc2c1C(=O)c1c(O)c([C@H]3O[C@H](CO)[C@@H](O)[C@H](O)[C@H]3O)c(O)c(O)c1C2=O`, the Potency is reported as “inactive”. With `Nc1ccc(N)c(Cl)c1` the Potency was “inactive”. For `Nc1cnn([C@@H]2O[C@H](CO)[C@@H](O)[C@H]2O)c(=O)n1`, the Potency was “inactive”. In the case of `CC(=O)OC1CC(C)OC(C)O1` (stereo not given), the Potency is reported as “inactive”. With `CC(=O)CC(=O)Nc1ccccc1` the Potency was “inactive”. For `O=c1[nH]ncc2ccccc12`, the Potency was “inactive”. For `O=C(O)c1ccc([N+](=O)[O-])cc1`, the Potency was “inactive”. For `NC(=O)Nc1nc2ccccc2[nH]1`, the Potency was “inactive”. In the case of `C[Si](C)(C)Cl`, the Potency is reported as “inactive”. For `CC(C)OCC1CO1` (stereo not given), the Potency was “inactive”. `CC(/C=C/C=C(C)/C=C/C(=O)O)=C\C=C\C=C(C)\C=C\C=C(C)\C=C\C(=O)O` was tested, and the Potency was “inactive”. With `CCCCC(CC)COC(=O)COc1ccc(Cl)cc1Cl` (stereo not given) the Potency was “inactive”. With `Cc1c(N)cccc1Cl` the Potency was “inactive”. In the case of `C=CC(=O)OCCCCCCOC(=O)C=C`, the Potency is reported as “inactive”. In the case of `Brc1ccc(-c2ccccc2)cc1`, the Potency is reported as “inactive”. For `c1ccc(Nc2cccc3ccccc23)cc1`, the Potency was “inactive”. For `O=[N+]([O-])c1cc(N(CCO)CCO)ccc1NCCO`, the Potency was “inactive”. In the case of `Oc1ccc(O)c2c(O)cccc12`, the Potency is reported as “inactive”. In the case of `CC(=O)Nc1cccc(C)c1`, the Potency is reported as “inactive”. In the case of `CCCCCCCCOc1ccc(C(=O)O)cc1`, the Potency is reported as 39.8 µM (active). In the case of `CCOc1ccc2nc(N)sc2c1`, the Potency is reported as “inactive”. For `CC(=O)c1ccc(Cl)c(Cl)c1Cl`, the Potency was “inactive”. With `Cc1ccc2ccc3cccc4ccc1c2c34` the Potency was “inactive”. With `CC(=O)OCc1ccc2c(c1)OCO2` the Potency was “inactive”. `O=C1c2ccccc2C(=O)C1(O)O` was tested, and the Potency was “inactive”. For `CCCCOC(=O)COc1ccc(Cl)cc1Cl`, the Potency was “inactive”.
